According to the supplement of paper PMC11732987, “Enantioselective OTUD7B fragment discovery through chemoproteomics screening and high-throughput optimisation” (Communications Chemistry, 2025):

Legend:
Experiment in all cases: log2 ratio of Biotin-Ahx-Ub-VS probe labelling (fragment/DMSO); higher = less target engagement (more negative = stronger competition), active = hit call of the paper (q ≤ 0.05, log2 ratio ≤ -1)
Conditions in all cases: compound concentration: 200 uM; treatment time: 3 h
[1] = target: T1, USP19 (UniProt O94966)
T1 sequence (whole entry): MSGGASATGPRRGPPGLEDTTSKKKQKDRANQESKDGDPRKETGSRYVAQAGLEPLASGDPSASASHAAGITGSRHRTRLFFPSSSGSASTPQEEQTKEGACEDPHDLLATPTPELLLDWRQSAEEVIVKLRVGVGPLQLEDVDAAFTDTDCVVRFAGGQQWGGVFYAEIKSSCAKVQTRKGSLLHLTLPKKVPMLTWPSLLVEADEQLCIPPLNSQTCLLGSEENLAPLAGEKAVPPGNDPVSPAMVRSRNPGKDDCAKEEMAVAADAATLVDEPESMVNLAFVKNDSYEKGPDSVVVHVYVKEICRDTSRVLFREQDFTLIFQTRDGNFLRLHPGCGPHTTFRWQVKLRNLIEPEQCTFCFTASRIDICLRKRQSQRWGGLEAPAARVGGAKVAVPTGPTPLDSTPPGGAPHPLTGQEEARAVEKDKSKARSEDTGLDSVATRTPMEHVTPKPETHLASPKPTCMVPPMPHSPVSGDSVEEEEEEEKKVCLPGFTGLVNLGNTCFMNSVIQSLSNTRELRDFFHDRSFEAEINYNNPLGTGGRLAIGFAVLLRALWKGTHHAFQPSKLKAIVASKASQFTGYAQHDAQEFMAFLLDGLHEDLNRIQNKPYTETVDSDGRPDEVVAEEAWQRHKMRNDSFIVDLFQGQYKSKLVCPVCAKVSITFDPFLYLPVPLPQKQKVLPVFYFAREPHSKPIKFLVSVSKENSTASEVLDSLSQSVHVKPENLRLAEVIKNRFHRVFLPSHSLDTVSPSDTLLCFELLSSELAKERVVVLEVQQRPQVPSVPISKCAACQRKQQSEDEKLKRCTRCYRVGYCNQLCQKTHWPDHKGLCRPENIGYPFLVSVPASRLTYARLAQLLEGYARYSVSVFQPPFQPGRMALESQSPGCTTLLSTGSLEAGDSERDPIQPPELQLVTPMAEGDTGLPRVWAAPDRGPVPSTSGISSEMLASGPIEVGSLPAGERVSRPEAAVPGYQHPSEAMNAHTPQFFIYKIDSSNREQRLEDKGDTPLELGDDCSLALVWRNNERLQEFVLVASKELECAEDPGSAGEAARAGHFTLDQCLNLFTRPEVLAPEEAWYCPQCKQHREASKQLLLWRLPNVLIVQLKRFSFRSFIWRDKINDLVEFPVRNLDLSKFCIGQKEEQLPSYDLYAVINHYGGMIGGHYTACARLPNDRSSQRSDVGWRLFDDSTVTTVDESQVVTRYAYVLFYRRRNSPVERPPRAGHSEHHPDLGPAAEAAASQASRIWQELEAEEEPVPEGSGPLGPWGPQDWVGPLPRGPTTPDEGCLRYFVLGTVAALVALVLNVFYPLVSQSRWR
Method in brief: (§1)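 Triplicate samples of HEK293T lysate, 495 µg each, received fragment at 200 µM or vehicle for 3 h, followed by Biotin-Ahx-Ub-VS (0.5 µM final) for 1 h. After NeutrAvidin enrichment of labelled DUBs and LysC/trypsin digestion, peptides were run by diaPASEF LC-MS/MS. The values are average log2 fragment/vehicle ratios from global-median-normalised Spectronaut label-free quantities, tested by unpaired t-test on proteins having ≥2 unique peptides.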

[2] = target: T2, USP22 (UniProt Q9UPT9)
T2 sequence (whole entry): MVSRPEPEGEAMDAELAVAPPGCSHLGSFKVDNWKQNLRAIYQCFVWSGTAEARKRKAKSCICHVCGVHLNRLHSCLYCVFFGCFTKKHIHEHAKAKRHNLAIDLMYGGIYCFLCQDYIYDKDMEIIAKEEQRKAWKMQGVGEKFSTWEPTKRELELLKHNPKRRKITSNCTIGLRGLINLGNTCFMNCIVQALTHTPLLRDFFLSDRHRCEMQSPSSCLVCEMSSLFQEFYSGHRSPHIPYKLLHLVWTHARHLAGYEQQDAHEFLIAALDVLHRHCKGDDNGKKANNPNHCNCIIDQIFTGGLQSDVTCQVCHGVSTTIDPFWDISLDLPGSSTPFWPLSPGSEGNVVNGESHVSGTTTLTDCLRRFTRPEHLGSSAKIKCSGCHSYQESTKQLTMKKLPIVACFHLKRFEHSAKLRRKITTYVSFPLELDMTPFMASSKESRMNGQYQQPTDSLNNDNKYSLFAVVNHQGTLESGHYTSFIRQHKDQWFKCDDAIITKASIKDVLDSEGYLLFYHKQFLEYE
Method in brief: as §1

[3] = target: USP24 (UniProt Q9UPU5)
USP24, sequence (Q9UPU5 whole entry): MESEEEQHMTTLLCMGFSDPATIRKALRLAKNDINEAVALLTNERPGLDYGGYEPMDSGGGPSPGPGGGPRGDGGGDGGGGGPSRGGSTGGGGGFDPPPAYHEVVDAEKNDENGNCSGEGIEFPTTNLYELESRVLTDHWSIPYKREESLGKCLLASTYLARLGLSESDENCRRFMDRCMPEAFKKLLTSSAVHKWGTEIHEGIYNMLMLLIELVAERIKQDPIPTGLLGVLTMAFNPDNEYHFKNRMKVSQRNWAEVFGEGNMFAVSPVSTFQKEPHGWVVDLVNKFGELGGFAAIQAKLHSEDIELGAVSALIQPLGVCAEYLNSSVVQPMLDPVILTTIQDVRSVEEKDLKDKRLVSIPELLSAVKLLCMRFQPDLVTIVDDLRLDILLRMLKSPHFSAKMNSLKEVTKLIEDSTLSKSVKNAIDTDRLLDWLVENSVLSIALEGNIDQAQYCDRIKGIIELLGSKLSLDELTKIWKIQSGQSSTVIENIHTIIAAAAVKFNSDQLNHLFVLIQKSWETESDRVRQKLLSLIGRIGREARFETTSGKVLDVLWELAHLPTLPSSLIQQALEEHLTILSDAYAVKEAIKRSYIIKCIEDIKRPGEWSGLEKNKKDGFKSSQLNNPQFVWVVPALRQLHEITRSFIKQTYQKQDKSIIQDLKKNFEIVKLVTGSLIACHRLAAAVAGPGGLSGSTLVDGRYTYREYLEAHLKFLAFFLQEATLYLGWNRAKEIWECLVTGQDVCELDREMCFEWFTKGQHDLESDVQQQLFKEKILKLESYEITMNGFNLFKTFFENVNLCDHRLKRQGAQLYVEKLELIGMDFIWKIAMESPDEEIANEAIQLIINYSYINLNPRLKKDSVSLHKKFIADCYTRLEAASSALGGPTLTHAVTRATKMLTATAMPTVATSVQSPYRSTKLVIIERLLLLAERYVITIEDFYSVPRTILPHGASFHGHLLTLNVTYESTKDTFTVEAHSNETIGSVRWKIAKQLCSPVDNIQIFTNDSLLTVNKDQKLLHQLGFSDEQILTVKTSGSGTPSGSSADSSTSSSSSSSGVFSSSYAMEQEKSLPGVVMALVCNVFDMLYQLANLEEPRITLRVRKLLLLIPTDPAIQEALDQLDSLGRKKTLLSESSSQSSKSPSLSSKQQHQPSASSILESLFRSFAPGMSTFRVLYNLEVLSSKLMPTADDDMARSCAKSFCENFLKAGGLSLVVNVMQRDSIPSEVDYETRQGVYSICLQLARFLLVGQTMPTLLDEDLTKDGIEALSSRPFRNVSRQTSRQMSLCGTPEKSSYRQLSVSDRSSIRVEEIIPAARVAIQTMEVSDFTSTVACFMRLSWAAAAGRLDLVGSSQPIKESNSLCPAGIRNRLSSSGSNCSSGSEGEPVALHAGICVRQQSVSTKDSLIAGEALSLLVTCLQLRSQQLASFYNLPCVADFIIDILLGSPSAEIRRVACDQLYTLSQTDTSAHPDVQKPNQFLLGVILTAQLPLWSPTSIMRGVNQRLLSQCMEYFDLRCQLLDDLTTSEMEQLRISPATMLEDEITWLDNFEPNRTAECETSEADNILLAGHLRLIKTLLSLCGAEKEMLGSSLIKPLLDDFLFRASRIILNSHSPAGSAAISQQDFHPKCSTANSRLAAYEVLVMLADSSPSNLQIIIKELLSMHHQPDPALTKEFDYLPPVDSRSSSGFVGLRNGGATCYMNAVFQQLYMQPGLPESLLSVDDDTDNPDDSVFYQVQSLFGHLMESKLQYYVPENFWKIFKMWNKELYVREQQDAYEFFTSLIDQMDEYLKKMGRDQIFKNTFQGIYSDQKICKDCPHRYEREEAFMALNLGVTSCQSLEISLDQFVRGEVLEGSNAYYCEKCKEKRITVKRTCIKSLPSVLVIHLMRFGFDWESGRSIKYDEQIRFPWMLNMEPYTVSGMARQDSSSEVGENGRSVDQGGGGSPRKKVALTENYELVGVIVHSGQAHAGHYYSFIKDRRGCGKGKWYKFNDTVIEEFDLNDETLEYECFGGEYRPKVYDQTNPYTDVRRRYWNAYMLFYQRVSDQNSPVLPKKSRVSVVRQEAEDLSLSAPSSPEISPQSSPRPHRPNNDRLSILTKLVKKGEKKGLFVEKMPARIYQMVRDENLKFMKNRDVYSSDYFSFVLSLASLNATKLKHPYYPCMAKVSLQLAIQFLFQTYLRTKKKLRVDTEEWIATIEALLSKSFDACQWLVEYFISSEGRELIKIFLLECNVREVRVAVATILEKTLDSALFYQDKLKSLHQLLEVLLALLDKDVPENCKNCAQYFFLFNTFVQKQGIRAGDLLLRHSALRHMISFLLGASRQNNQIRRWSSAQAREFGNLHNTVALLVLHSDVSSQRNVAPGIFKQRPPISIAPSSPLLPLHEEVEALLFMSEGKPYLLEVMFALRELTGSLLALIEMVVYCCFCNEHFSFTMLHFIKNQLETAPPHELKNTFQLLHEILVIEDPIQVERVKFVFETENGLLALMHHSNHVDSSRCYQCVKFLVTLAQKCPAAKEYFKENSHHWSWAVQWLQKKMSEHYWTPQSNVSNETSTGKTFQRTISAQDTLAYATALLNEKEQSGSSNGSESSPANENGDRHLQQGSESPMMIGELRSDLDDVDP
Method in brief: as §1

[4] = target: T3, USP25 (UniProt Q9UHP3)
T3 sequence (whole entry): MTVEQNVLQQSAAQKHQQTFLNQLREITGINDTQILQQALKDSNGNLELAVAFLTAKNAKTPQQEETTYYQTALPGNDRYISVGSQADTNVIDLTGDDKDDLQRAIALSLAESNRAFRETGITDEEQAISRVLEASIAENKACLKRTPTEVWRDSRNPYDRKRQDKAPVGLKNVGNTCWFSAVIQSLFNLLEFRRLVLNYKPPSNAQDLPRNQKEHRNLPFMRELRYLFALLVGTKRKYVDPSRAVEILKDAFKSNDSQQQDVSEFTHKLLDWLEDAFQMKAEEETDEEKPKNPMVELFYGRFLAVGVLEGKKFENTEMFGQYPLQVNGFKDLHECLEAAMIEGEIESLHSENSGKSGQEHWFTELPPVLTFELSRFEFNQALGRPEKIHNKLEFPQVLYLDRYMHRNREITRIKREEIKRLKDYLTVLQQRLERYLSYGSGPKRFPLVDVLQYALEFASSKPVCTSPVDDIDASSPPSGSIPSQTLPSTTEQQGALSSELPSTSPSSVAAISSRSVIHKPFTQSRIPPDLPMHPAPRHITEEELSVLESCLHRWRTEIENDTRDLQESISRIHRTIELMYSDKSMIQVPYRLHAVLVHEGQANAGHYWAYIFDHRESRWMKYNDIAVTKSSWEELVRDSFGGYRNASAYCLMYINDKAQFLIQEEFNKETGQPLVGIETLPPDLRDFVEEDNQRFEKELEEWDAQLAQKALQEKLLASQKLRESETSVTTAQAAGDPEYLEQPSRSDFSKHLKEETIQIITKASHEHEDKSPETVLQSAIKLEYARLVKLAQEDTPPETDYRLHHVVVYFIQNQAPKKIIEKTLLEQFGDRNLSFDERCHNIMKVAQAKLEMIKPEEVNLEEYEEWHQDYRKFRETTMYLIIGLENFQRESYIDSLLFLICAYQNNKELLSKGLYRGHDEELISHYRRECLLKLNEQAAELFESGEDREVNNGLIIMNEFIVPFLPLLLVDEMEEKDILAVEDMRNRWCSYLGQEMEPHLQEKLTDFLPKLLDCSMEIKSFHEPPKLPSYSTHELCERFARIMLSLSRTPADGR
Method in brief: as §1

[5] = target: T4, USP28 (UniProt Q96RU2)
T4 sequence (whole entry): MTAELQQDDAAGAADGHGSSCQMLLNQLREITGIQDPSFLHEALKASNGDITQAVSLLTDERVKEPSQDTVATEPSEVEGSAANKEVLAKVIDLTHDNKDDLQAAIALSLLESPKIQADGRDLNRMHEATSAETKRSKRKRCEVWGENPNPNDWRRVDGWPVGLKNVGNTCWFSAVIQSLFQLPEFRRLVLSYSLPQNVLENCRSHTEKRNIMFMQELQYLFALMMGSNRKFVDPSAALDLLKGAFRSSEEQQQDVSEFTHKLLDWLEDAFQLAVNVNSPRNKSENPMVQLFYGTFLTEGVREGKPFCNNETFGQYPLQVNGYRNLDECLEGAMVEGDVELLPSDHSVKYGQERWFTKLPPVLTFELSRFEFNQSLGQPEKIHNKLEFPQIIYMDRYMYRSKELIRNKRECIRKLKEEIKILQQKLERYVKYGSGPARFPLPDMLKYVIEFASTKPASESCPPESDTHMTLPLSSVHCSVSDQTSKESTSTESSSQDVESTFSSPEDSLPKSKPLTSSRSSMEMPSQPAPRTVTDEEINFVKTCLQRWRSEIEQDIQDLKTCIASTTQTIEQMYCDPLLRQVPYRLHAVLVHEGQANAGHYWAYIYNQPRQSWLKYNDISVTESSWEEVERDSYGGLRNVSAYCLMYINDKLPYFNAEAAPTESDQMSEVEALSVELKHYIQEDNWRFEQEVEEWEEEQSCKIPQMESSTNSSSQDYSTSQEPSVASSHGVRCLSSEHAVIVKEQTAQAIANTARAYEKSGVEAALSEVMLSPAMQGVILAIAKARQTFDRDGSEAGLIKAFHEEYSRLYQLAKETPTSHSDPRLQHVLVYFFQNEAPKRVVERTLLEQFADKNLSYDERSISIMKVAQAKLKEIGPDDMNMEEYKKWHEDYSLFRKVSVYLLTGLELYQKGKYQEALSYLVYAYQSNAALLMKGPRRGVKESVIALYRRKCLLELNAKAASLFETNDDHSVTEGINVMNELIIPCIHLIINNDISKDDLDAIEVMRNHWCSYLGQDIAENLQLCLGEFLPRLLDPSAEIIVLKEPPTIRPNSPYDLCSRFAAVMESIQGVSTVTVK
Method in brief: as §1

Measured: log2 ratio of Biotin-Ahx-Ub-VS probe labelling

O=C(CCl)N1CCC(C(O)c2ccc(F)cc2)CC1 (stereo not given)
inactive: [1] 0.0656 | [2] 0.13 | [3] -0.164 | [4] 0.058 | [5] -0.0428
